Assays:
Assay in all cases: PBM binding z-score (relative to random genomic background probes); higher = stronger binding; sequences stand for … in GC…GCGATTGACAGCGTAGAATGAAGG
[1] = tested on: PPARg:RXRa DBDmut IVT, anti-RXR (DBD mutation: RXRa K156A/R161A, NR concentration 270 nM, RXRa partner concentration 90 nM)
How it was run: (§1)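 Binding z-scores were set against random background probes. The data came from custom Agilent 4×180K protein-binding microarrays carrying double-stranded probes with 34-nt variable regions, incubated 1 h with ligand-free nuclear receptor dimers. Partner-specific antibodies detected binding, and scanned fluorescence was regression-normalized.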

[2] = tested on: PPARg:RXRa IVT, anti-PPARg (NR concentration 270 nM, RXRa partner concentration 90 nM)
How it was run: as §1

[3] = tested on: PPARg DBDmut:RXRa IVT, anti-PPARg (DBD mutation: PPARg1 K132A/R137A, NR concentration 270 nM, RXRa partner concentration 90 nM)
How it was run: as §1

[4] = tested on: PPARg DBDmut IVT, anti-PPARg (DBD mutation: PPARg1 K132A/R137A, NR concentration 270 nM)
How it was run: as §1

[5] = tested on: PPARg homodimer (NR concentration 180 nM)
How it was run: as §1

[6] = tested on: PXR:RXRa (NR concentration 270 nM, RXRa partner concentration 90 nM)
How it was run: as §1

[7] = tested on: PXR homodimer (NR concentration 270 nM)
How it was run: as §1

[8] = tested on: RARa:RXR (NR concentration 270 nM, RXRa partner concentration 90 nM)
How it was run: as §1

[9] = tested on: RARa homodimer (NR concentration 270 nM)
How it was run: as §1

[10] = tested on: RARb:RXRa (NR concentration 270 nM, RXRa partner concentration 90 nM)
How it was run: as §1

Row | Sequence | PBM binding z-score [1] | PBM binding z-score [2] | PBM binding z-score [3] | PBM binding z-score [4] | PBM binding z-score [5] | PBM binding z-score [6] | PBM binding z-score [7] | PBM binding z-score [8] | PBM binding z-score [9] | PBM binding z-score [10]
1 | GATACAGTGTCAGCTAGAGGCCAGAGTATGGAAA | -0.588 | 0.187 | 0.343 | -0.259 | -0.286 | -0.439 | -0.0774 | -0.0269 | -0.579 | 0.973
2 | TATCGGAGGACACGAAGGTCAGAGCTTTCCAGAG | 0.135 | 1.54 | -0.485 | -0.6 | 1.67 | 1.9 | 1.2 | 2.05 | 0.593 | 3.22
3 | GCGACTGGGTCATCAGCAGGTTACCATAACTTAA | 5.38 | 5.94 | 0.513 | -0.691 | 1.31 | 2.22 | -0.585 | 3.39 | -0.469 | 3.23
4 | TCTAGCACGCCAGAGGGTCACTCAAGAGGTACGG | 0.507 | 0.0659 | -0.875 | -0.824 | 0.566 | 1.56 | -0.773 | 2.37 | -0.679 | 2.04
5 | TTACCAAAGTGAAGGTCGTTGATCCCTCTGTAGA | 0.0303 | 0.266 | -1.3 | -0.698 | 0.00936 | 1.15 | 0.234 | 1 | -0.568 | 0.632
6 | CCTTACGGGTGACTCCAGGTTATAGCATCGGAGT | 1.25 | 1.42 | -0.537 | -0.755 | 0.285 | 1.01 | 0.0547 | 1.22 | -0.139 | 0.499
7 | TCTTGTAGATAAACAGGAGGTTAAGAAAGATCGA | 1.35 | 0.282 | 0.991 | 1.09 | 0.0399 | 0.748 | -0.0168 | 1.05 | 0.379 | 0.359
8 | CGAACTAGGTCAGAACAGGACAGTGAAGGATGAT | 7.21 | 6.92 | 1.26 | 0.744 | 0.92 | 0.787 | -0.0517 | 0.927 | 0.693 | 2.77
9 | CGAACTAGGTCAAGGACAGTCAATCTCCGCACGC | 8.01 | 8.24 | 1.66 | 1.8 | 1.37 | 1.25 | 0.00572 | 2.09 | 0.256 | 4.08
10 | TCGAGTAGGTTAGGGGCATTCCGAATGGCGTCGA | 2.28 | 1.28 | -1.42 | -0.881 | 0.639 | 0.385 | -0.429 | 0.334 | -0.756 | 1.06
11 | ATCGAAAGGTCGTTAGGTGAGTATACAGAAAGGC | 0.388 | 2.1 | 1.14 | 1.04 | 1.51 | 2.9 | 0.99 | 3.2 | 0.848 | 3.53
12 | CAAACTAGGCCACAGAGGTCAAAGTCCGTGCGTA | 7.36 | 7.37 | 2.08 | 0.00435 | 3.3 | 5.81 | 4.73 | 6.18 | 0.998 | 4.29
13 | TAGCCTACGTCATGGGCCAGTATACCACGCGAAC | -0.818 | -0.288 | -0.41 | -0.97 | -0.836 | -0.57 | -0.465 | -0.541 | -1.11 | -0.332
14 | TAGCCTAGGCCAGATCGGGCCAGTATACGCTATA | -0.93 | -0.678 | -0.211 | -0.658 | -1.06 | -0.946 | -0.923 | -0.593 | -1.1 | -0.396
15 | TCTTGTATATCAAAGGTTAAGAAAGCCGAAGCCT | 1.87 | 2.65 | 0.898 | 0.823 | 1.29 | 1.93 | 0.544 | 2.96 | 0.898 | 2.22
16 | CCTAGCATGCCAATCTGGGTCACTCAAGGCTTGA | 3.67 | 4.84 | 0.133 | -0.458 | 0.737 | 0.913 | -0.249 | 1.65 | -0.219 | 1.16
17 | TTACCAAGGTGAAAGGCCGTTGATGCACGCCTTG | 1.83 | 3.1 | 1.11 | -0.0172 | 1.5 | 0.172 | -0.516 | 1.1 | -0.123 | 1.66
18 | ATCTCTAGGTAATACTCAGTTCAGTGAAGAACGC | 2.77 | 1.87 | 1.44 | 1.47 | 1.53 | 1.58 | 2.24 | 0.858 | 2.17 | 0.79
19 | CTTAGCAGGCCAATCTGGGTCACTCAAGGCTTGA | 4.54 | 5.41 | 1.49 | -0.595 | 0.867 | 0.661 | -0.63 | 1.8 | -0.332 | 1.46
20 | TAGTCTAGGTCAGATCGGGCCAGTATACGCTATA | 4.19 | 4.5 | 1.78 | 1.67 | 1.18 | 1.33 | -0.0787 | 1.54 | -0.273 | 3.25
21 | TCTATTAGTTGATTAGGGCAACAGAAACAGCGGA | 2.04 | 1.59 | 1.69 | 1.06 | 1.02 | 0.573 | 0.374 | 0.636 | 1.08 | 0.82
22 | ATATGTACGTTAGCTGGGGTCATTCAGACTAGGC | 0.759 | 1.55 | 1.41 | 1.62 | 2.55 | 5.7 | 3.18 | 5.82 | 1.41 | 2.57
23 | AGAACAAGGGCAATGAGTTGATAGCACGGGTGGC | 2.52 | 1.75 | 0.287 | -0.527 | 0.058 | 0.978 | 4.14 | 0.000148 | -0.325 | 2.2
24 | TCTAGCATGCCAGAGGGTCACTCAAGAGGTACGG | 0.74 | 0.403 | -0.182 | -1.1 | 0.757 | 1.74 | -0.449 | 2.86 | -0.513 | 2.11

— the supplement of paper PMC6555819
